Measurements published in the supplement of paper PMC12024529.

Test system: HEK293 WT BDD-FVIII-Gluc
Assay: secreted FVIII-Gluc luciferase Z-score vs DMSO control; higher = more FVIII-Gluc secretion
Details: 5 µM
Method: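 Natural plant-compound library (480 compounds, ST catalogue IDs) screened on HEK293 cells stably expressing WT BDD-FVIII-Gaussia luciferase fusion at 5 µM. Secreted Gluc activity in the medium is given as a Z-score relative to DMSO controls.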

Row | Structure (SMILES) | secreted FVIII-Gluc luciferase Z-score
1 | Nc1ccn(C2OC(COP(=O)(O)O)C(O)C2O)c(=O)n1 (centres undefined) | 0.194
2 | COc1c(-c2ccccc2)oc2c(ccc3occc32)c1=O | 0.489
3 | COc1ccc(-c2cc(=O)c3ccc(O)cc3o2)cc1 | 1.22
4 | CO[C@H]1/C=C/O[C@@]2(C)Oc3c(C)c(O)c4c(O)c(c(/C=N/N5CCN(C)CC5)c(O)c4c3C2=O)NC(=O)/C(C)=C\C=C\[C@H](C)[C@H](O)[C@@H](C)[C@@H](O)[C@@H](C)[C@H](OC(C)=O)[C@@H]1C | -0.504
5 | C=CC1CN2CCC1CC2C(O)c1ccnc2ccc(OC)cc12 (centres undefined) | -0.00699
6 | COC(=O)C[C@](O)(CCCC(C)(C)O)C(=O)O[C@@H]1C(OC)=C[C@]23CCCN2CCc2cc4c(cc2[C@H]13)OCO4 | -4.72
7 | CN1C(=O)CC[C@H]1c1cccnc1 | -0.0585
8 | NC[C@@H]1O[C@H](O[C@H]2[C@@H](O)[C@H](O[C@@H]3[C@@H](O)[C@H](N)C[C@H](N)[C@H]3O[C@H]3O[C@H](CN)[C@@H](O)[C@H](O)[C@H]3N)O[C@@H]2CO)[C@H](N)[C@@H](O)[C@@H]1O | 0.572
9 | CCn1nc(C(=O)O)c(=O)c2cc3c(cc21)OCO3 | -1.17
10 | COc1cc2c(C=O)c3c4c(cc(OC)c(OC)c4c2cc1OC)CCN3C | 0.315
11 | CC(=O)N1C=C(C2CCCCN2)CCC1 (centres undefined) | 0.76
12 | COc1c2ccoc2cc2oc(=O)ccc12 | 0.335
13 | O=c1cc(-c2ccc(O)cc2O)oc2ccccc12 | 0.498
14 | CCC(C)C(=O)O[C@H]1C[C@@H](C)C=C2C=C[C@H](C)[C@H](CC[C@@H]3C[C@@H](O)CC(=O)O3)[C@H]21 (some centres undefined) | -0.369
15 | CC(=O)[C@@H]1[C@H]2[C@H](C(=O)[C@H]3OC[C@@H]2O3)[C@H]2C=Cc3ccccc3N21 | 0.187
16 | O=C1OC(C(O)CO)C(O)=C1O (centres undefined) | 0.497
17 | COc1cc2c(C)c3c4c(cc(OC)c(OC)c4c2cc1OC)CCN3C | -1.2
18 | O=C1C[C@@H]2[C@@H](CO)[C@H](O)C[C@@H]2O1 | 0.258
19 | O=C1c2ccccc2C(=O)c2c1ccc(O)c2O | 0.508
20 | COc1ccc2c(=O)cc(-c3ccc(O)cc3)oc2c1 | 0.228

Row | Structure (SMILES) | secreted FVIII-Gluc luciferase Z-score
21 | O=c1cc(-c2ccccc2O)oc2ccc3ccccc3c12 | 0.197
22 | O=c1cc(-c2ccccc2O)oc2cc(O)cc(O)c12 | 0.64
23 | CC1=CCC2(C)CCC(O)(C(C)C)C2C(OC(=O)c2ccc(O)cc2)C1 (centres undefined) | 0.752
24 | C[C@H]1O[C@@H](O[C@H]2[C@@H](O)C[C@H](O[C@H]3[C@@H](O)C[C@H](O[C@H]4CC[C@@]5(C)[C@H](CC[C@@H]6[C@@H]5C[C@@H](O)[C@]5(C)[C@@H](C7=CC(=O)OC7)CC[C@]65O)C4)O[C@@H]3C)O[C@@H]2C)C[C@H](O)[C@@H]1O | -4.67
25 | CC(=O)OC1CCC2(C)C3CCC4(C)C(CC5CCCCC54C(C)=O)C3CC(=O)C2(O)C1 (centres undefined) | 0.153
26 | O=C1OC(=O)C2C3CCC(O3)C12 (centres undefined) | -0.862
27 | CC(C)c1ccc2c(c1)CCC1C(C)(CN)CCC[C@]21C (some centres undefined) | 0.04
28 | COc1ccccc1-c1cc(=O)c2cc(O)ccc2o1 | 0.281
29 | O=C1C[C@@H](c2ccccc2)Oc2cc(O)cc(O)c21 | 0.733
30 | O=C(O)c1cc(O)c2c(c1)[C@@H]([C@H]1c3cc(C(=O)O)cc(O)c3C(=O)c3c(O[C@@H]4O[C@H](CO)[C@@H](O)[C@H](O)[C@H]4O)cccc31)c1cccc(O[C@@H]3O[C@H](CO)[C@@H](O)[C@H](O)[C@H]3O)c1C2=O | 0.274
31 | COc1c2occc2cc2ccc(=O)oc12 | 0.821
32 | CC1(C)S[C@@H]2[C@H](NC(=O)C(N)c3ccccc3)C(=O)N2[C@H]1C(=O)O (some centres undefined) | -0.57
33 | CO[C@@H]1[C@@H](OC2OC(C)C(OC3CC(C)(O)C(O)C(C)O3)C(N(C)C)C2O)[C@@H](CC=O)C[C@@H](C)[C@@H](OC2CCC(N(C)C)C(C)O2)/C=C/C=C/C[C@@H](C)OC(=O)C[C@H]1O (some centres undefined) | 0.36
34 | CC1C(=O)OC2CC34C5CC(C(C)(C)C)C36C(OC(=O)C6O)OC4(C(=O)O5)C21O (centres undefined) | -0.604
35 | COc1ccc2c(c1OC)C(=O)O[C@H]2[C@H]1c2c(cc3c(c2OC)OCO3)CCN1C | 0.932
36 | CC1(C)CC[C@]2(C(=O)O)CC[C@]3(C)C(=CC[C@@H]4[C@@]5(C)CC[C@H](O)C(C)(C)[C@@H]5CC[C@]43C)[C@@H]2C1 | 0.157
37 | O=c1c(O)c(-c2cccc(O)c2)oc2ccccc12 | -0.392
38 | O=C1c2ccccc2C(=O)c2c(O)c(O)cc(O)c21 | -0.332
39 | COc1ccc(C2OCC3(COC(C)=O)C(C)C=C(C)C2C3C)cc1 (centres undefined) | -1.63
